Source: PubChem BioAssay (NCI)
Compounds without any hit were thinned out: in the full panel of roughly 83,000, 20% have a hit.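 Treatment: one concentration, 48 hours, 96-well format. Scoring: percent growth, with anything below 10 considered active.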 The source made the active and inactive calls.

Legend:
Assay in all cases: NCI-60 one-dose screen, 48 h (100 = growth as untreated, 0 = no growth, -100 = all killed)
Settings in all cases: 10 µM unless noted
SK-MEL-2 melanoma = tested on: SK-MEL-2 melanoma
EKVX NSCLC = tested on: EKVX NSCLC
SN12C renal = tested on: SN12C renal
UO-31 renal = tested on: UO-31 renal
TK-10 renal = tested on: TK-10 renal
ACHN renal = tested on: ACHN renal
CAKI-1 renal = tested on: CAKI-1 renal
A498 renal = tested on: A498 renal
CCRF-CEM leukemia = tested on: CCRF-CEM leukemia
MOLT-4 leukemia = tested on: MOLT-4 leukemia
SR leukemia = tested on: SR leukemia
RPMI-8226 leukemia = tested on: RPMI-8226 leukemia
OVCAR-8 ovarian = tested on: OVCAR-8 ovarian
OVCAR-5 ovarian = tested on: OVCAR-5 ovarian
OVCAR-4 ovarian = tested on: OVCAR-4 ovarian
SK-OV-3 ovarian = tested on: SK-OV-3 ovarian
IGROV1 ovarian = tested on: IGROV1 ovarian
OVCAR-3 ovarian = tested on: OVCAR-3 ovarian
HS 578T breast = tested on: HS 578T breast
NCI/ADR-RES ovarian = tested on: NCI/ADR-RES ovarian

Compound	growth (SK-MEL-2 melanoma)	growth (EKVX NSCLC)	growth (SN12C renal)	growth (UO-31 renal)	growth (TK-10 renal)	growth (ACHN renal)	growth (CAKI-1 renal)	growth (A498 renal)	growth (CCRF-CEM leukemia)	growth (MOLT-4 leukemia)	growth (SR leukemia)	growth (RPMI-8226 leukemia)	growth (OVCAR-8 ovarian)	growth (OVCAR-5 ovarian)	growth (OVCAR-4 ovarian)	growth (SK-OV-3 ovarian)	growth (IGROV1 ovarian)	growth (OVCAR-3 ovarian)	growth (HS 578T breast)	growth (NCI/ADR-RES ovarian)
C/C(=C(\c1ccc(O)cc1)c1ccc(OCCN2CCCCCC2)cc1)c1ccc(Cl)cc1	-92.3% (active)	-81.2% (active)	-84.7% (active)	-93.3% (active)	-95.2% (active)	-88.2% (active)	-97.3% (active)	-91% (active)	3.56% (active)	-21.6% (active)	-24.9% (active)	-2.67% (active)	-73.5% (active)	-56.3% (active)	-59.8% (active)	-85.5% (active)	-65.1% (active)	-73.3% (active)	-46.2% (active)	-72.7% (active)
COc1cc2c3c(cc4c5c(ccc4c3c1OC)OCO5)N(CCN(C)C)C2=O	-44.5% (active)	-22% (active)	-5.44% (active)	-53.9% (active)	-4.01% (active)	-51.4% (active)	-26.6% (active)	-77.6% (active)	1.57% (active)	3.85% (active)	-1.44% (active)	-21.7% (active)	9.28% (active)	-6.73% (active)	-4.27% (active)	2.24% (active)	-11.3% (active)	0.51% (active)	-8.56% (active)	4.67% (active)
CC1=C(C)C(=O)C(Nc2ccc3c(c2)OCO3)=C(Br)C1=O	114% (inactive)	76.3% (inactive)	102% (inactive)	88.1% (inactive)	150% (inactive)	100% (inactive)	95.6% (inactive)	95.2% (inactive)	11.6% (inactive)	-10.2% (active)	56.9% (inactive)	71% (inactive)	98.3% (inactive)	116% (inactive)	60.3% (inactive)	87.6% (inactive)	90.9% (inactive)	104% (inactive)	99.7% (inactive)	97.4% (inactive)
CCCC[n+]1ccc(SCC(=O)n2ccc3ccccc32)c2ccccc21	99.9% (inactive)	88.1% (inactive)	96.5% (inactive)	76.5% (inactive)	141% (inactive)	104% (inactive)	81.9% (inactive)	111% (inactive)	87.3% (inactive)	83.1% (inactive)	56.3% (inactive)	59.5% (inactive)	92.7% (inactive)	103% (inactive)	72.1% (inactive)	88.9% (inactive)	83.3% (inactive)	91.8% (inactive)	99.6% (inactive)	110% (inactive)
CC(=O)OCCCCN1C=C/C(=C\C(=O)n2ccc3ccccc32)c2ccccc21	113% (inactive)	75% (inactive)	108% (inactive)	71.6% (inactive)	147% (inactive)	94.8% (inactive)	79.8% (inactive)	121% (inactive)	102% (inactive)	98% (inactive)	88.7% (inactive)	98.3% (inactive)	102% (inactive)	102% (inactive)	85.5% (inactive)	97.6% (inactive)	83.3% (inactive)	100% (inactive)	102% (inactive)	109% (inactive)
CC1=C(C)C(=O)C(Nc2ccc(C)cc2)=C(Br)C1=O	111% (inactive)	79.3% (inactive)	98.9% (inactive)	87.5% (inactive)	145% (inactive)	102% (inactive)	106% (inactive)	97.2% (inactive)	17.9% (inactive)	-30.6% (active)	43.6% (inactive)	55.2% (inactive)	92.7% (inactive)	108% (inactive)	75.6% (inactive)	85.5% (inactive)	94.5% (inactive)	105% (inactive)	96.7% (inactive)	95.7% (inactive)
O=C(CCCCCCNC(=O)C(O)(O)C(F)(F)F)Nc1nc2ccccc2s1	-7.95% (active)	27.5% (inactive)	10.8% (inactive)	-9.93% (active)	-3.74% (active)	-22.7% (active)	-17.8% (active)	-21.7% (active)	22.6% (inactive)	15.6% (inactive)	16.7% (inactive)	13.5% (inactive)	8.26% (active)	1.89% (active)	35.9% (inactive)	-26.3% (active)	-3.25% (active)	-38.8% (active)	12.5% (inactive)	1.87% (active)
O=C(CSc1nc2ccccc2c(=O)n1-c1ccc(S(=O)(=O)Nc2ccc(Cl)nn2)cc1)Nc1ccc(S(=O)(=O)Nc2ccc(Cl)nn2)cc1	120% (inactive)	99.8% (inactive)	106% (inactive)	87.9% (inactive)	106% (inactive)	98.2% (inactive)	91.9% (inactive)	104% (inactive)	101% (inactive)	97.6% (inactive)	87.3% (inactive)	108% (inactive)	103% (inactive)	103% (inactive)	101% (inactive)	105% (inactive)	107% (inactive)	108% (inactive)	106% (inactive)	103% (inactive)
CCN(CC)CCOc1ccc(C(=C(C)Cc2ccc(OC)cc2)c2ccc(OCCN(CC)CC)cc2)cc1	116% (inactive)	84% (inactive)	86.1% (inactive)	68.3% (inactive)	111% (inactive)	46.7% (inactive)	69.8% (inactive)	85.7% (inactive)	3.83% (active)	3.61% (active)	-26.6% (active)	-25% (active)	74.5% (inactive)	77.4% (inactive)	89.1% (inactive)	93.5% (inactive)	68.9% (inactive)	31.2% (inactive)	72.9% (inactive)	85.4% (inactive)
O=c1nc(Nc2ccc([N+](=O)[O-])cc2O)sc2ccccc12	39.4% (inactive)	38% (inactive)	34.5% (inactive)	35.8% (inactive)	82% (inactive)	43.5% (inactive)	33% (inactive)	-7.49% (active)	16.6% (inactive)	31.1% (inactive)	24.2% (inactive)	3.35% (active)	24.1% (inactive)	47.4% (inactive)	36.9% (inactive)	49.2% (inactive)	33.2% (inactive)	14% (inactive)	27.4% (inactive)	22.5% (inactive)
Cc1ccc(-c2cc3nc(C(Cl)Cl)nc(-c4ccc(S(=O)(=O)N(C)C)cc4)n3n2)cc1	113% (inactive)	103% (inactive)	50.7% (inactive)	92.1% (inactive)	107% (inactive)	83.2% (inactive)	82.2% (inactive)	101% (inactive)	69.3% (inactive)	75.6% (inactive)	68.7% (inactive)	86.9% (inactive)	65.5% (inactive)	106% (inactive)	94.3% (inactive)	101% (inactive)	95% (inactive)	108% (inactive)	105% (inactive)	78.8% (inactive)
COc1ccc(/C=N/NC(=O)CSc2nc(-c3cnccn3)cc(-c3cccs3)c2C#N)cc1	89% (inactive)	78.2% (inactive)	64% (inactive)	101% (inactive)	98.7% (inactive)	74% (inactive)	48.3% (inactive)	79% (inactive)	86.1% (inactive)	73.8% (inactive)	65.3% (inactive)	48.3% (inactive)	61.4% (inactive)	103% (inactive)	92.6% (inactive)	75.6% (inactive)	90.7% (inactive)	90.6% (inactive)	64.6% (inactive)	65.8% (inactive)
C#CCn1cc(/C=N/Nc2nc(-c3ccc(Br)cc3)cs2)c2ccccc21	104% (inactive)	63.9% (inactive)	95.1% (inactive)	81.4% (inactive)	162% (inactive)	98% (inactive)	106% (inactive)	94.7% (inactive)	101% (inactive)	101% (inactive)	119% (inactive)	110% (inactive)	101% (inactive)	97.4% (inactive)	107% (inactive)	91.1% (inactive)	74.9% (inactive)	108% (inactive)	101% (inactive)	101% (inactive)
O=C(CSc1nc2ccccc2c(=O)n1CCc1ccccc1)Nc1ccc(S(=O)(=O)Nc2ccc(Cl)nn2)cc1	111% (inactive)	86.9% (inactive)	94.9% (inactive)	65.1% (inactive)	149% (inactive)	90.6% (inactive)	75.1% (inactive)	107% (inactive)	99.2% (inactive)	99.8% (inactive)	95.9% (inactive)	102% (inactive)	92% (inactive)	95.8% (inactive)	93.1% (inactive)	94.1% (inactive)	95.6% (inactive)	98.8% (inactive)	97.1% (inactive)	91.7% (inactive)
Cc1ccccc1NC(=O)Nc1nc2ccc([N+](=O)[O-])cc2s1	-9.75% (active)	10.3% (inactive)	6.76% (active)	9.02% (active)	12.2% (inactive)	3.8% (active)	-19.4% (active)	-24.7% (active)	16.2% (inactive)	12.5% (inactive)	6.41% (active)	5.55% (active)	9.56% (active)	16.9% (inactive)	3.62% (active)	-19.4% (active)	22.6% (inactive)	10.1% (inactive)	24.1% (inactive)	6.24% (active)
COc1cc2oc(-c3cccc(NC(=O)c4cccc([N+](=O)[O-])c4)c3)cc(=O)c2c(OC)c1OC	91.5% (inactive)	63.9% (inactive)	40.2% (inactive)	37.8% (inactive)	92.7% (inactive)	30.3% (inactive)	49.7% (inactive)	72.9% (inactive)	59.7% (inactive)	54% (inactive)	55.2% (inactive)	48.8% (inactive)	6.56% (active)	72.1% (inactive)	37.6% (inactive)	85.9% (inactive)	64.6% (inactive)	59% (inactive)	-10.3% (active)	34.6% (inactive)
